The text below walks through data of PubChem BioAssay AID1851 (National Center for Advancing Translational Sciences (NCATS), 2009).

Molecules are shown by their SMILES. About 4,000 (25%) of roughly 16,000 compounds were called active. Not shown: some 26% with an inconclusive outcome. Not all results are given here. A number with no mark means an inactive call. Calls follow the shape of the dose curve; as a rule, active = well fitted curve in the direction sought with a large enough effect; inconclusive = small, poorly fitted or top-dose-only effect, or effect the other way; inactive = no such curve, though single readings can be large or run the other way.
% is scaled to controls: 0 for no effect and ±100 for the full control effect.

The target of this experiment is Cytochrome P450 2C9 (Homo sapiens) (UniProt P11712). Briefly: Cytochrome panel assay with activity outcomes. As to conditions: recombinant CYP, pro-luciferin dealkylation, luminescence, p450-cyp2c9; series mostly up to 57.1 µM.
Cytochrome P450 2C9 (Homo sapiens), sequence (P11712 whole entry, looked up): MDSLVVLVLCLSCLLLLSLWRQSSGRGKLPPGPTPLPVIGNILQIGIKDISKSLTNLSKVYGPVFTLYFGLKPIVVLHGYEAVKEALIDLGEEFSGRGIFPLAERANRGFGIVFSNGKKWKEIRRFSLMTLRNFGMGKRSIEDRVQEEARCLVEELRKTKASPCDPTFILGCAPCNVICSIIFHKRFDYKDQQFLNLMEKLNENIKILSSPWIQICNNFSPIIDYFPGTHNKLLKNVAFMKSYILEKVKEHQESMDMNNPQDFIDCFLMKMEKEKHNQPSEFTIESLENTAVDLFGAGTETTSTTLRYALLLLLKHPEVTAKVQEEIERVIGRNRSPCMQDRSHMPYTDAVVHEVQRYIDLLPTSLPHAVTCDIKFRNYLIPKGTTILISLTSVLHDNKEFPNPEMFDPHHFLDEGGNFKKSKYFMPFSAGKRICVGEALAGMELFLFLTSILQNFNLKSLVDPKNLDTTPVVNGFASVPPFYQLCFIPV
What is called AC50 is the midpoint of the concentration-response curve, whichever way the signal moves. With `O=C(O)[C@@H]1C[C@@H](C(=O)O)N1`, the AC50 result is “inactive”. Same read-out and setting: to `CC(=O)Nc1c(I)c(C(=O)N[C@H]2[C@@H](O)[C@H](O)[C@H](CO)O[C@@H]2O)c(I)c(N(C)C(C)=O)c1I` belongs “inactive”. On the same count and under the same terms, to `COCCn1c(=O)c(-c2cccs2)nc2cnc(N3CCN(C)CC3)nc21` belongs “inactive”. `O=C(Nc1ccccc1C(=O)O)c1ccc2ccccc2n1`: the AC50 is 8.91 µM (active). For the compound `CC[C@@]1(O)C(=O)OCc2c1cc1n(c2=O)Cc2cc3c(CN(C)C)c(O)ccc3nc2-1`, the activity, negative = inhibition was -1.39% [at 11.4 µM]. Consider `Cn1c(=O)c(-c2ccc(Cl)cc2)nc2cnc(Oc3cccc(Cl)c3)nc21`, for which the AC50 entry was “inactive”.

Turning to `O=C(NCc1ccccc1)c1ccc2c(c1)C(=O)N(CC1CCCO1)C2=O` (stereo unspecified), the AC50 entry is “inactive”.

For the compound `CCc1nnc(NC(=O)c2cc(-c3ccccc3)nn2-c2ccccc2)s1`, the half-maximal activity concentration (AC50) was 8.91 µM (active).

`O=C(CC1CCCCC1)N1CCC(c2nc(-c3ccc(S(=O)(=O)N4CCCC4)cc3)no2)CC1`: the AC50 was 7.94 µM (active).

With `CCCCCCCCCn1cc(C(C)=O)c(=O)[nH]c1=O`, the AC50 result was “inactive”. Turning to `O=c1c(-c2ccccc2)nc2cncnc2n1C1CC1`, the AC50 entry is “inactive”. The same measure, in the same setting: to `COc1cccc(-c2nc(NCCc3c[nH]c4ccc(OC)cc34)c3ccccc3n2)c1` belongs 0.794 µM (active); to `Cc1c(NC(=O)CN2C(=O)C3C4C=CC(C4)C3C2=O)c(=O)n(-c2ccccc2)n1C` (stereo unspecified), “inactive”; to `COc1ccc(CCn2c(C)cc(C(=O)CSc3nc(N)cc(=O)[nH]3)c2C)cc1`, 8.91 µM (active). As for `CSc1cccc(NC(=O)OC2CCCCCCCCCCC2)c1`, the activity, negative = inhibition was -17.7% [at 11.4 µM].

In the case of `COc1cccc(NC(=S)NNC(=O)C(C)n2nc(C)c([N+](=O)[O-])c2C)c1` (stereo unspecified), the concentration at half-maximal activity (AC50) is 5.01 µM (active). Turning to `O=C1CSC2(CCN(CCCN3c4ccccc4Sc4ccc(Cl)cc43)CC2)N1`, the activity, negative = inhibition is 4.61% [at 11.4 µM].

Take `O=C1[C@@H]2[C@H]3[C@H](O)[C@H](O)C/C(=N/OC[C@@H](O)COCc4ccco4)[C@@H]3CC[C@H]2C(=O)N1c1ccc(F)cc1F`: the activity, negative = inhibition is -0.354% [at 11.4 µM]. Turning to `O=C(O)C[C@H](Cc1ccccc1)C(=O)O`, the activity, negative = inhibition was -7.58% [at 11.4 µM]. In the case of `Cc1ccccc1C(=O)c1c[nH]c(C(=O)NCC2CCCO2)c1` (stereo unspecified), the AC50 result is “inactive”. For the compound `CCC(=O)N1CCN(C(=O)c2ccccc2)CC1`, the AC50 result is “inactive”. Regarding `O=C(c1cnccn1)N1CCC2(CCCN(Cc3nccs3)C2)CC1`, the concentration at half-maximal activity (AC50) was 15.8 µM (active). For the compound `O=C(c1ccco1)N1CCC2(CC1)CCN(c1ccccc1)CC2`, the AC50 entry is “inactive”. With `O=C1C2ON(c3ccccc3)C(c3ccncc3)C2C(=O)N1c1ccccc1` (stereo unspecified), the AC50 was 0.398 µM (active). The same measure, in the same setting: the value for `CCN(C1CCCCC1)S(=O)(=O)c1ccc(S(=O)(=O)NCc2ccncc2)cc1` was 0.0398 µM (active); that for `CCn1c(=O)c2[nH]c(-c3ccccc3)nc2n(CC)c1=O` was “inactive”; that for `Cc1cc(CC(=O)O)n(C)c1C(=O)c1ccc(Cl)cc1` was “inactive”. Consider `Nc1nc(Br)c2c(F)cccc2c1-c1ccc(Cl)cc1`, for which the AC50 was 4.47 µM (active). Turning to `S=c1nc[nH]c2c1ncn2Cc1ccco1`, the activity, negative = inhibition was 1.4% [at 11.4 µM]. Regarding `c1ccc(CN(CC2=NCCN2)c2ccccc2)cc1`, the AC50 entry was “inactive”. `C[N+](C)(C)CC(=O)O`: the AC50 entry was “inactive”.

In the case of `Brc1ccc(-c2csc(N3CCC(c4ccccc4)C3)n2)cc1` (stereo unspecified), the concentration at half-maximal activity (AC50) was 10 µM (active). The same measure, in the same setting: to `CCCCNC(=O)CN1C(=O)NC2(CCCc3ccccc32)C1=O` (stereo unspecified) belongs 2.24 µM (active).

Regarding `CN(CCc1ccc(Cl)c(Cl)c1)CCN1CCCCCC1`, the AC50 result is “inactive”. On to `COc1nc(/C(N)=N/O)nc(N2CCCCC2)n1`, for which the AC50 result is “inactive”.

As for `CCN(CC)S(=O)(=O)c1ccc(NC(=O)COC(=O)c2ccc(Br)o2)cc1`, the AC50 is 8.91 µM (active).

As for `O=S(=O)(/N=C(/Nc1ccccn1)c1ccccc1)c1ccccc1`, the AC50 entry is “inactive”. Turning to `CCOC(=O)/C(C#N)=C1/C=CN(C)C=N1`, the AC50 entry is “inactive”. On to `CN(C)c1ccc(-c2cncnc2NCCN2CCOCC2)cc1`, for which the activity, negative = inhibition was 1.82% [at 2.29 µM].

Turning to `CNCC[C@H](Oc1ccccc1OC)c1ccccc1`, the AC50 entry was “inactive”. For the compound `O=C(Nc1cccc(NC(=O)c2ccc(-c3cccc(Br)c3)o2)c1)c1ccco1`, the AC50 was 5.01 µM (active). `Cc1ncn(-c2ccccc2O)c1C`: the activity, negative = inhibition is 9.91% [at 11.4 µM]. On to `CCNc1ncc2nc(-c3ccc(OC)cc3)c(=O)n(-c3ccc(OC)cc3)c2n1`, for which the AC50 entry is “inactive”.

Consider `CCCCOc1ccc(C(=O)NCc2ccco2)cc1`, for which the AC50 is 10 µM (active). Same read-out and setting: the value for `Cc1cc(OC(=O)c2ccc(Cl)cc2Cl)nc(C)n1` was 5.62 µM (active); that for `N#CCCn1c(=O)c(-c2ccc(F)cc2)nc2cnc(N3CCOCC3)nc21` was “inactive”.

Take `NC1=C(O)C(=O)[C@H](c2c[nH]c3ccc(OCc4ccccc4)cc23)O1`: the activity, negative = inhibition was -27.4% [at 11.4 µM]. For the compound `CC1=NOC(=O)/C1=C\c1ccc(-c2ccc(Cl)cc2Cl)o1`, the AC50 was 10 µM (active).

As for `Nc1[nH]c(=O)nc2c1ncn2[C@H]1O[C@@H](CO)[C@@H](O)[C@@H]1O`, the activity, negative = inhibition is -0.314% [at 11.4 µM].

Take `Cc1sc2ccccc2[n+]1CCC(=O)O`: the activity, negative = inhibition is 9.02% [at 11.4 µM]. On to `CCOc1cc(/C=C2/C(=O)N(c3ccccc3)N=C2C)ccc1OC(=O)c1ccco1`, for which the concentration at half-maximal activity (AC50) is 0.631 µM (active).
